The text below walks through data of ChEMBL document CHEMBL4649994.

The structures appear in SMILES notation.

This experiment has as its target T1, Transcription intermediary factor 1-alpha (Homo sapiens) (UniProt O15164).
T1 sequence (whole entry): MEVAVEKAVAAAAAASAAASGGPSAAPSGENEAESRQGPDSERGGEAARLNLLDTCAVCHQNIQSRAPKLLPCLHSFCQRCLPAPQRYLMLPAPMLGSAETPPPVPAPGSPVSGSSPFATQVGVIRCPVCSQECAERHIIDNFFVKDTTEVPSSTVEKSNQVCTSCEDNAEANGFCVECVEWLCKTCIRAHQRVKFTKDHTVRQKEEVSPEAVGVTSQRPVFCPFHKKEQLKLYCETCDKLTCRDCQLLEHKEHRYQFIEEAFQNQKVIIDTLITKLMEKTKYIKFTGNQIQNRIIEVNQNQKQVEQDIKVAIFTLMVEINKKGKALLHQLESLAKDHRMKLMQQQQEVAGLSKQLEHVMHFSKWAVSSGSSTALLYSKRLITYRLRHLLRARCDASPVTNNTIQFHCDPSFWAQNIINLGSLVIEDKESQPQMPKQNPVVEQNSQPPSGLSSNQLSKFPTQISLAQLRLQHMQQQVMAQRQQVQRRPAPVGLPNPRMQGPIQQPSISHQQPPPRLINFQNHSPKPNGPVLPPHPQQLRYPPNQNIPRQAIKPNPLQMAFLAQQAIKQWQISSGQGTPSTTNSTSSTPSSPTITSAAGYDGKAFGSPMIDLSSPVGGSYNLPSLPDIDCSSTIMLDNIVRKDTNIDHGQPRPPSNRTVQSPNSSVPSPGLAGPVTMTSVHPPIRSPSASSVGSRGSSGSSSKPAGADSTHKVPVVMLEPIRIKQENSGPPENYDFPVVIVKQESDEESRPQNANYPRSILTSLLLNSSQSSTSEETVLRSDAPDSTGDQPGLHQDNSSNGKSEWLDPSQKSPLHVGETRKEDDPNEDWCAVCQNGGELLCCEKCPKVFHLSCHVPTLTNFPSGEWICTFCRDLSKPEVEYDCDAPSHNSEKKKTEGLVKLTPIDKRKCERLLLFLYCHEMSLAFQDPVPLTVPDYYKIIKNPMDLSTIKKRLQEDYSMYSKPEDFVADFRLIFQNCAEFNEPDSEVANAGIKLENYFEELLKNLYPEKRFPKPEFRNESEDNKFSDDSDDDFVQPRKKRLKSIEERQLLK
The following applies: Compound concentration 10.0 uM, Protein concentration 2.0 uM.

Regarding `COc1ccccc1S(=O)(=O)Nc1ccc2c(c1)CN(C)C(=O)N2`, the ΔTm was determined as 0.62 °C.

In general, ΔTm refers to the shift of the melting midpoint relative to a reference.
